Screens from PubChem BioAssay.
Gal4-VP16 FLuc = Gal4-VP16 reporter inhibition counter-screen; Drosophila S2 Gal4-VP16 UAS-luciferase, luminescence, 20 h; Potency, µM (top dose mostly 53.6 µM), inactives show at the highest dose activity, negative = inhibition, actives largely listed as inhibitors; hit rate 3.5% among 310,000;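 also: Gal4-VP16 expression switched on by copper sulfate through the metallothionein promoter; % is scaled to controls: 0 for no effect and ±100 for the full control effect; nearly all actives have a fitted effect of over 50% in size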
MCF10A rerep = inducers of DNA re-replication in MCF 10A breast cells; MCF 10A DNA re-replication, Hoechst nuclear intensity, 48 h; hit rate 2.9% among 350,000; Potency, µM (highest dose often 46.1 µM), for inactives: at the top dose activity, positive = re-replication, actives largely listed as activators; also: % of control where 0% means no effect; nearly all actives have a fitted effect of over 50% in size
SW480 rereplic = induces DNA re-replication in SW480 colon adenocarcinoma cells | AID 624297 | SW480 DNA re-replication, Hoechst DNA content imaging, 48 h | Potency, µM (doses to about 46.1 µM), inactives show at the highest dose re-replication activation, actives largely listed as activators | hit rate 1.8% among 340,000; also: % of control where 0% means no effect; nearly all actives have a fitted effect of over 55% in size
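Image-based read-out: total Hoechst fluorescence of nuclei (405 nm excitation, 500-530 nm emission), with hits raising the fraction of high-intensity nuclei. SW480 colon cells incubated 48 hr with compounds at 37 C.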
KB-V1 MDR tox = kills drug-selected multidrug resistant KB-V1 cells | KB-V1 MDR cells viability, CellTiter-Glo, 72 h | Potency, µM (top dose mostly 46.1 µM), most hits filed as cytotoxic | hit rate 3.4% among 400,000 | AID 1347076; also: % is scaled to controls: 0 for no effect and ±100 for the full control effect; nearly all actives have a fitted effect of over 60% in size
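qHTS viability screen in drug-selected KB-V1 MDR cells: 72 h compound treatment at 37 degrees C, ATP luminescence end point.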
KB-3-1 cytotox = KB-3-1 parental cell cytotoxicity; AID 1347075; KB-3-1 viability, CellTiter-Glo ATP luminescence, 72 h; Potency, µM (top dose mostly 46.1 µM), usual class: cytotoxic; hit rate 1.4% among 400,000; also: % is scaled to controls: 0 for no effect and ±100 for the full control effect; nearly all actives have a fitted effect of over 60% in size
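72 h, 37 °C compound treatment of KB-3-1 parental cells; CellTiter-Glo added, 10 min, luminescence read. Data corrected against DMSO-only plates and normalized before curve fitting.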
RORgamma inh = inhibitors of mouse ROR gamma transcriptional activity. P51450. Drosophila S2 Gal4-RORgamma UAS-luciferase reporter, 20 h. Potency, µM (titrated, usually from 53.6 µM), inactives show at the top dose activity change, negative = inhibition, hits mostly inhibitors. hit rate 5.4% among 310,000. AID 2551; also: % is scaled to controls: 0 for no effect and ±100 for the full control effect; nearly all actives have a fitted effect of over 60% in size
Target sequence (P51450 whole entry, looked up, the tested form may be a part): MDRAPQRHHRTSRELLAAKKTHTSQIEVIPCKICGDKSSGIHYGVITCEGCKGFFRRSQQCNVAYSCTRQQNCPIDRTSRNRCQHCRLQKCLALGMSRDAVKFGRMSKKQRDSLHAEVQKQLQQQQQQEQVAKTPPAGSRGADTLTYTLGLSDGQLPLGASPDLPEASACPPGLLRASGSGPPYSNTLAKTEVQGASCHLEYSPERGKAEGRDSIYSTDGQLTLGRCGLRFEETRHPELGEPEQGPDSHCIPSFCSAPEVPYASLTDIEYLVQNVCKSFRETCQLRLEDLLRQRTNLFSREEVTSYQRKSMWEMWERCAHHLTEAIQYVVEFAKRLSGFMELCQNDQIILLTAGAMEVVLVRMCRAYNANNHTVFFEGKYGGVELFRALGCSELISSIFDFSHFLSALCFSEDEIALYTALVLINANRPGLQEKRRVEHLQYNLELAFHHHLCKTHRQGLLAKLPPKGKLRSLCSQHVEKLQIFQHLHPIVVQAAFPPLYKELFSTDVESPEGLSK
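Drosophila S2 cells stably expressing Gal4-DBD/mouse RORγ fusion under metallothionein promoter plus UAS-luciferase; compound 1 h, then 700 uM CuSO4 induction for 20 h at ambient temperature; inhibition read as reduced luminescence.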
An asterisk follows results filed as active; i = inactive; u = inconclusive; x = not tested or not shown; ! = a repeat was not active; [ ] = another dose, or the depositor's remark. Hits are enriched below; roughly 10% of the tested compounds scored in any of these assays. Calls follow the shape of the dose curve; as a rule, active = well fitted curve in the direction sought with a large enough effect; inconclusive = small, poorly fitted or top-dose-only effect, or another doubt; inactive = no such curve, though single readings can be large; an effect the other way counts as inactive or inconclusive. Potency is read from the fitted curve at half-maximal effect.

SMILES	Gal4-VP16 FLuc	MCF10A rerep	SW480 rereplic	KB-V1 MDR tox	KB-3-1 cytotox	RORgamma inh
CC1(C)CC(=O)C(C(C2=C(O)CC(C)(C)CC2=O)c2ccc([N+](=O)[O-])cc2)C(=O)C1 (stereo not given)	7%	-3%	1%	u	i	35%
Cc1cc(C)nc(NC(=S)NC(=O)c2ccccc2F)n1	x	-11%	-53%	i	i	x
N#CCn1c2ccccc2c2nc3ccccc3nc21	8%	u	u	i	i	21%
CC(=O)c1cc(-c2ccccc2)n(CC(=O)N2CCN(C3CCCC3)CC2)c1C	4%	0%	-1%	i	i	-7%
O=C(NNc1nc2cc3c(cc2s1)OCO3)c1ccc(F)cc1	u	4%	-4%	u	i	1.3µM*
O=C(NN1C(=O)/C(=C\c2cccnc2)SC1=S)C(c1ccccc1)c1ccccc1	u	15µM*	-4%	i	i	u
C/C(=N/NC(=O)c1cc(C2CC2)[nH]n1)c1cccs1	10µM*	u	2%	u	i	11µM*
Cn1c(=O)oc2cc(S(=O)(=O)CCC(=O)NCc3ccc(Cl)cc3)ccc21	x	x	x	i	i	x
COc1cccc2c1OCC(CN1CCN(Cc3ccccc3F)C(CCO)C1)=C2 (stereo not given)	-1%	0.73µM*	u	u	i	12%
CCn1c(-c2ccc(N)cc2)nc2ccccc21	8%	12%	1%	i	u	4%
Oc1c(C(c2ccccc2F)N2CCN(c3ccccc3F)CC2)sc2nc(-c3ccco3)nn12 (stereo not given)	x	x	x	u	i	x
CC1(C)C2CC=C(/C=N/NC(=S)Nc3cccnc3)C1C2 (stereo not given)	1.3µM*	-8%	-23%	i	i	0.5µM*
O=C(NCc1cccnc1)C1Cc2c(-c3ccc(Cl)cc3)ccnc2O1 (stereo not given)	x	x	x	i	u	x
C=C1CC2C(=O)N(Cc3ccccc3)C(C(=O)O)C1N2C(=O)OC(C)(C)C (stereo not given)	5%	x	x	x	x	2%
COc1cccc(-c2cc(=O)c3cc(NC(C)=O)ccc3[nH]2)c1	-2%	23µM*	16µM*	i	i	6%
Cc1cn2c(=O)cc(COc3ccc(NC(=O)COc4ccccc4)cc3)nc2s1	x	x	x	i	i	x
O=C(CC1N=C2c3ccccc3N=C(SCc3cccc(Cl)c3)N2C1=O)NC1CCCCC1 (stereo not given)	x	x	x	i	i	x
CCc1cc(=O)oc2cc3occ(-c4ccc(OC)c(F)c4)c3cc12	13µM*	2.3µM*	u	1.6µM*	18µM*	u
Cc1cccc(NC(=S)NC(=O)c2ccc(-c3ccccc3)cc2)n1	u	4%	-3%	i	i	4µM*
COc1ccc(NC(=S)Nc2ccc(C)c(Cl)c2)cc1OC	u	u	2%	i	i	u
CCOC(=O)C1CCCN(C(=O)c2ccc3c(=O)n(CCOC)c(=S)[nH]c3c2)C1 (stereo not given)	-12%	u	0%	23µM*	i	-35%
O=C(CCCCn1c(=O)c2ccccc2n(Cc2cccc(F)c2)c1=O)NCCc1ccccc1	x	x	x	i	i	x
CCN(c1ccc(OC)cc1)S(=O)(=O)c1ccc2c(c1)CCN2C(=O)CCC(=O)O	0%	0%	u	i	i	3%
COCC(=O)N/N=C\c1ccc(OC/C=C/c2ccccc2)c(OC)c1	u	u	u	12µM*	i	13µM*
COc1ccc(Nc2nc3c(S(=O)(=O)c4ccc(C)cc4)nnn3c3ccsc23)cc1Cl	x	x	x	i	u	x
SMILES	Gal4-VP16 FLuc	MCF10A rerep	SW480 rereplic	KB-V1 MDR tox	KB-3-1 cytotox	RORgamma inh
CCCCCCCCCc1nc2sc3c(c2c(=O)n1NC(=O)c1ccccc1[N+](=O)[O-])CC(C)(C)OC3	-14%	2.9µM*	0%	u	i	4%
CCc1ccc(CNc2ncnc3onc(-c4ccc(Cl)cc4)c23)cc1	x	x	x	i	i	x
CCCCn1c(-c2csc3ccccc23)n[nH]c1=S	u	3%	-10%	u	i	7.9µM*
CC1Cc2cc(S(=O)(=O)NCc3ccccc3Cl)ccc2N1C(=O)C1CCC1 (stereo not given)	x	x	x	u	23µM*	x
COc1ccc2[nH]c(CN3CCC(CO)(CCOc4ccccc4)CC3)c(C)c2c1	-6%	21µM*	-42%	u	i	-11%
CC(=O)NNc1nc(-c2ccccc2)c2cc(Br)ccc2n1	22%	4%	-3%	i	i	-25%
Cc1cccc(NS(=O)(=O)c2ccc3c(c2)C(C)(C)C(=O)N3C)c1	x	x	x	i	i	x
O=C(CSc1nc2ccsc2c(=O)n1Cc1ccccc1Cl)NCc1ccc(F)cc1	x	x	x	i	i	x
N=C(N1CCCc2ccccc21)N1CCCc2ccccc21	x	-7%	u	i	i	x
C[C@@H](NC(=O)c1[nH]cnc1C(=O)Nc1ccccc1)c1ccccc1	x	u	-31%[9.22 µM]	u	u	x
Cc1ccc(Nc2nc(Nc3ccc(C)cc3)nc(SC3=NCCS3)n2)cc1	5.6µM*	u	u	i	i	2.5µM*
OCCCNc1nc(-c2ccccc2)c2cc(Br)ccc2n1	8%	4.6µM*	u	u	u	8%
CCc1ccc([C@@H]2CC=C(C(=O)O)[C@H](c3ccc(C)cc3)N2S(=O)(=O)c2ccc(C)cc2)cc1	x	-34%	13%	i	i	x
Cc1cc(/C=N\NC(=O)CC(=O)NC2CCCCC2)c(C)n1-c1cccc(Cl)c1Cl	-20%	u	u	23µM*	u	-6%
S=C(NCCN1CCOCC1)N1CCN(c2cccc(Cl)c2)CC1	2%	27%	-4%	4.6µM*	u	7%
COc1cc(-c2noc(C)c2/C=C/c2ccc(N)cc2)cc(OC)c1OC	-2%	u	u	0.58µM*!	0.26µM*!	u
CC(C)N(C(=O)CN(C#N)c1nc(N(C)C)nc(N(C)C)n1)c1ccccc1	2%	-8%	-6%	6.5µM*	i	-29%
O=[N+]([O-])c1cc(-c2ccccc2)cc([N+](=O)[O-])c1O	x	u	2%	21µM*	16µM*	x
CC(/C=N/NC(=O)CSc1nc2ccccc2n1C)=C\c1ccco1	20%	21µM*	u	u	i	12%
O=C(Nc1ncccc1O)c1ccc(S(=O)(=O)Nc2ccccc2)cc1	x	19%	-648%	9.2µM*	10µM*	x
Cc1ccc(CNc2cc(C)nc3nc(-c4ccc(C)cc4)nn23)cc1	x	x	x	i	i	x
Cc1ccccc1NC(=O)/C=C/c1cccs1	u	-3%	-13%	u	i	u
